Inconclusive results are not listed. Calls of active or inactive are those of the source. The calls were made as follows: active = hit-call score of the fitted dose curve at least 0.9, where 1 is the maximum; inconclusive = response in the unintended direction; inactive = score below 0.9.
assay: TOX21_PR_LUC_Followup_Antagonist_viability: Viability Assessment in the Tox21 HEK293 Progesterone Receptor (PR) Antagonism Luciferase Follow-Up Assay (AID 2283940)
In short: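 Read-out: CellTiter-Glo ATP luminescence, loss of signal taken as reduced viability. Cells: HEK293-PR-A-luc, 3,000/well, 5 h settling, then 16 h compound exposure at 37C, 0% CO2.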

Row | SMILES | outcome
1 | CCC(=O)O[C@]1(C(=O)COC)[C@@H](C)C[C@H]2[C@@H]3CCC4=CC(=O)C=C[C@]4(C)C3(F)[C@@H](O)C[C@@]21C (stereo partly specified) | inactive
2 | CC(C)(C)C(O)/C=C/c1ccc2c(c1)OCO2 (stereo unspecified) | inactive
3 | CC(=O)OCC(=O)[C@@]1(O)[C@H](C)C[C@H]2[C@@H]3CCC4=CC(=O)C=C[C@]4(C)[C@@]3(F)[C@@H](O)C[C@@]21C | inactive
4 | CCN(CC)CC(=O)OCC(=O)[C@@]1(O)CC[C@H]2[C@@H]3CCC4=CC(=O)CC[C@]4(C)[C@H]3[C@@H](O)C[C@@]21C | inactive
5 | COC(=O)[C@@H]1CC2=CC(=O)CC[C@]2(C)[C@@]23O[C@@H]2C[C@@]2(C)[C@@H](CC[C@@]24CCC(=O)O4)[C@H]13 | inactive
6 | C/C=C(/C(=C/C)c1ccc(OC(C)=O)cc1)c1ccc(OC(C)=O)cc1 | inactive
